Measurements published in PubChem BioAssay (NCI).
The panel holds about 83,000 compounds, 20% with a hit somewhere; the sample as a whole holds those more often.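 Each cell line was grown in a 96-well plate and treated with one concentration of compound for 48 hours. Values below 10 were considered active.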 A number with no mark means an inactive call. Calls of active or inactive are those of the source.

What follows are compounds tested on NCI-H226 lung (assay: NCI-60 one-dose screen, 48 h (100 = growth as untreated, 0 = no growth, -100 = all killed)). Conditions: 10 µM unless noted.
Procedure: Growth inhibition of the NCI-H226 human Non-Small Cell Lung tumor cell line is measured as a screen for anti-cancer activity. Cells are grown in 96 well plates and exposed to the test compound for 48 hours. Compounds are tested at a single concentration, which is 10^-5 M for most compounds. The reported endpoint is percent growth (GI% or GIPRCNT), where numbers from 0 - 100% represent growth inhibition, and numbers from -100% - 0 represent cell death. For example, a value of 40 represents 60% growth inhibition. A value of 0 means no net growth occurred over the course of the experiment. A value of -40 indicates 40% of cells at the beginning of the experiment died by the end of the experiment. A value of -100 means all cells are dead at the end of the experiment.
NCI-60 Human Tumor Cell Lines Screen was performed using the standard one-dose NCI protocol, which is described in more detail at https://dtp.cancer.gov/discovery_development/nci-60/default.htm.
Compounds with GIPRCNT values below 10 were considered active. Activity score was based on GIPRCNT using the following formula: […]
Score is 0 for GIPRCNT values of 100 or above, 50 for GIPRCNT values of 0, and 100 for GIPRCNT values of -100.
`CCCCCCCCCCSc1ncnc2nc[nH]c12` gave a growth of 67.4%. Work on `COc1ccc(-c2noc(N)c2-c2cc(OC)c3c(c2)OCO3)cc1` yielded a growth of 86.3%. In the case of `C[C@@H]1CC[C@H]2[C@@H](C)C(O)O[C@@H]3O[C@]4(C)CC[C@@H]1[C@]32OO4` (stereo not given in full), the growth is reported as 69.8%. `CO[C@H]1CC(O[C@@H]2/C(C)=C/C[C@@H]3C[C@@H](C[C@]4(CC[C@H](C)[C@@H](C5CCCCC5)O4)O3)OC(=O)[C@@H]3C=C(C)/C(=N/O)[C@H]4OC/C(=C\C=C\[C@@H]2C)[C@]43O)O[C@@H](C)C1O` (stereo not given in full) was tested, and the growth was -84.2% (active). Work on `CCn1c2c(c3ccccc31)SC1c3cccn3CCN1C2=S` (stereo not given) yielded a growth of 108%. For `Cc1ccc([N+](=O)[O-])cc1NC(=O)Nc1cccc(F)c1`, the growth was 69.6%. In the case of `Cn1cc(-c2csc(-c3cn(C)c4ncccc34)n2)c2cc(Br)cnc21`, the growth is reported as 101%. `Cn1c(N)c(N=O)c(=O)[nH]c1=O` gave a growth of 106%. `C=C(C)[C@H]1CC/C(C)=C/CC[C@]2(C)O[C@H]2CC/C(COC(C)=O)=C\C1=O` showed a growth of 130%. With `CCC(O)C(C)(C)C` (stereo not given) the growth was 106%. In the case of `COc1ccc(/C=C2\COc3ccc(O)c(O)c3C2=O)cc1OC`, the growth is reported as 46.6%. Work on `COc1ccc(-c2cc(Cc3cccs3)c(=O)n(Cn3cncn3)n2)cc1` yielded a growth of 96.3%. `CN1CCCC1c1cccnc1` (stereo not given) gave a growth of 96.4%. Compound `Cn1cc(-c2nc(-c3c[nH]c4ncccc34)cs2)c2cccnc21` has a growth of 70%. `COc1cc(NC(=O)c2cc3ccccc3cc2O)c(OC)cc1Cl` was tested, and the growth was 13.5%. For `O=C(/C=C/c1cccnc1)NCCCCC1CCCN(C(=O)c2ccccc2)C1` (stereo not given), the growth was 98.5%. `O=C1/C(=N/O)CCc2ccccc21` showed a growth of 101%. `CC(c1ccccn1)C(C)(O)C(C)c1ccccn1` (stereo not given) was tested, and the growth was 103%. `COc1cc(/C=C/C(=O)Nc2ccc3c(c2)/C(=C\c2cccn2C)C(=O)N3)cc(OC)c1OC` showed a growth of 67.3%. `O=C(Nc1ccc(Oc2ccc(NC(=O)Nc3ccc([N+](=O)[O-])cc3)cc2)cc1)Nc1ccc([N+](=O)[O-])cc1` was tested, and the growth was 24.4%. `C[N+]1(CCC[N+]2(C)C[C@@H]3[C@H](C2)[C@@H]2C=C[C@H]3C2)CCOCC1` (stereo not given in full) gave a growth of 110%. With `NC(=O)c1ccccc1NC(=O)c1ccccc1Cl` the growth was 105%. In the case of `COC(=O)[C@]12CC[C@@H](C)[C@H](C)[C@@H]1C1=CC[C@@H]3[C@@]4(C)C=C(O)C(=O)[C@@]5(C)COC(=C54)C[C@@]3(C)[C@]1(C)CC2`, the growth is reported as -48.9% (active). `COC(=O)CCC1=C(C)/C(=C/c2[nH]c(-c3ccc[nH]3)cc2OC)N=C1C` showed a growth of 23.9%. `CCCCCCCC/C=C/CCCCCCCC1=NC(C)(C)CN1CC(C)O` (stereo not given) was tested, and the growth was 89.6%. In the case of `O=C(NCCCO)c1cc(Cl)ccc1O`, the growth is reported as 24.3%. `CC(=O)Oc1ccc(C23c4ccccc4C2(OC(C)=O)c2cc(OC(C)=O)ccc23)cc1` (stereo not given) gave a growth of 140%. With `Nc1nc(SCc2ccccc2Cl)c(-c2ccccc2)c(SCc2ccccc2Cl)n1` the growth was 105%. Compound `CCN(CC)CCCNCCCNc1cc(OC)cc2cccnc12` has a growth of 81.9%. `C=C(C[C@](O)(C(=O)/C=C/c1ccc(Cl)cc1)C(=O)OC)c1ccccc1` was tested, and the growth was 89.7%. In the case of `Cc1c(C(N)=O)sc2c1c(=O)n(Cc1ccccc1)c1nnc(SCC(=O)Nc3ccc(Cl)cc3)n21`, the growth is reported as 9.97% (active). With `CCN1CCN(c2cc(-c3cn[nH]c3-c3cc(C)cc(OC)c3)nc(-c3cccnc3)n2)CC1` the growth was 99.7%. Work on `CO[C@H]1/C=C/O[C@@]2(C)Oc3c(C)c(O)c4c(O)c(c(/C=N/N5CCN(C)CC5)c(O)c4c3C2=O)NC(=O)/C(C)=C\C=C\C(C)[C@H](O)[C@@H](C)[C@@H](O)[C@@H](C)[C@@H](OC(C)=O)[C@@H]1C` (stereo not given in full) yielded a growth of 84.5%. Work on `O=C(Nc1cccc(-n2cc(-c3ccncc3)c(-c3ccc(O)c(Cl)c3)n2)c1)Nc1ccc(Cl)c(C(F)(F)F)c1` yielded a growth of 20.2%. `N=C(N)/N=C(\CCc1nc2ccccc2[nH]1)c1nc2ccccc2[nH]1` was tested, and the growth was 93.4%. Work on `O=C1NC(=O)/C(=C\c2ccccc2)C2=C1CCCC2` yielded a growth of 92.3%. For `CCCCCCCCCCC[C@@H](C[C@H]1OC(=O)[C@H]1CCCCCC)OC(=O)[C@@H](CC(C)C)NC=O`, the growth was 72.6%. `O=C(C=C=Nc1ccccc1)C(=O)N=C=Cc1ccccc1` showed a growth of 67.7%. Work on `CN(CC(=O)Nc1nc2ccccc2[nH]1)S(=O)(=O)c1ccc(Cl)cc1` yielded a growth of 81.7%. Compound `O=C(Nc1ccc(Cl)cc1Cl)Nc1ccc(-c2cccnc2)cc1N1CCC(CO)CC1` has a growth of 55.4%.
